# How the values were obtained:
# Test in all cases: DAPPL (digital affinity profiling via proximity ligation, sequencing); 10 mM Tris-HCl pH 7.5, 50 mM NaCl, 1 mM DTT, 4% glycerol, room temperature, 30 min; GST-TFs on glutathione beads, 16-mer random dsDNA library, 0.1% formaldehyde crosslink after washing; high values mean tight binding
# [1] = target: T1, FEV (Homo sapiens, UniProt Q99581 1-238); details: protein: recombinant; tags: N-terminal GST; dsDNA, one strand shown
# T1 sequence: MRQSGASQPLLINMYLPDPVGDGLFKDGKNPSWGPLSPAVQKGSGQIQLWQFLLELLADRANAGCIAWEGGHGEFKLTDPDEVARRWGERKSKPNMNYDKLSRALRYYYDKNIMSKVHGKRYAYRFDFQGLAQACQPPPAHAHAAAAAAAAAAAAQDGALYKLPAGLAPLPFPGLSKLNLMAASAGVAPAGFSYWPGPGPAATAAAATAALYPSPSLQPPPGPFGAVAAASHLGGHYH
# Procedure, shortened: (§1)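 Human transcription factors were made in yeast as GST fusions, captured on glutathione beads and barcoded with DNA. With a tag-only sample included, the pool was incubated with 200 nmole of a random double-stranded 16-mer DNA library in Tris/NaCl/DTT/glycerol buffer at room temperature for 30 min, then crosslinked with 0.1% formaldehyde after washing, ligated by proximity, amplified and sequenced. For binding signal, each hexamer's read frequency for a factor is divided by its frequency for the tag-only sample.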
# [2] = target: ETV5 (Homo sapiens, UniProt P41161 1-510); details: protein: recombinant; tags: N-terminal GST; dsDNA, one strand shown
# Chain of ETV5 (P41161 whole entry): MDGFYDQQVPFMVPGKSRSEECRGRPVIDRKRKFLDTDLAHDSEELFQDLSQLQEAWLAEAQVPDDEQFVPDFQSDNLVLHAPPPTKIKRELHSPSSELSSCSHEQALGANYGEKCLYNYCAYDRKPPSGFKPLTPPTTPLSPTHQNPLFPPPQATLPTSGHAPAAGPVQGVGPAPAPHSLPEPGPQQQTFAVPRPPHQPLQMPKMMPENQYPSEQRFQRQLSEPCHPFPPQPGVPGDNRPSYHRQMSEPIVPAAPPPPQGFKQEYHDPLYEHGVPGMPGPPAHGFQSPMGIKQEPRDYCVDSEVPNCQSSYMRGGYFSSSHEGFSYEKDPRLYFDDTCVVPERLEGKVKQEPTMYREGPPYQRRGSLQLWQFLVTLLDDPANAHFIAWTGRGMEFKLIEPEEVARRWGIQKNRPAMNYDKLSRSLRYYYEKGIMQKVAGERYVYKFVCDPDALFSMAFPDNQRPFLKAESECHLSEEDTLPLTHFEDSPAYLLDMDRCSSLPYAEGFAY
# Procedure, shortened: as §1
# [3] = target: HSF1 (Homo sapiens, UniProt Q00613 1-529); details: protein: recombinant; tags: N-terminal GST; chain copies: 3; dsDNA, one strand shown
# Chain of HSF1 (Q00613 whole entry): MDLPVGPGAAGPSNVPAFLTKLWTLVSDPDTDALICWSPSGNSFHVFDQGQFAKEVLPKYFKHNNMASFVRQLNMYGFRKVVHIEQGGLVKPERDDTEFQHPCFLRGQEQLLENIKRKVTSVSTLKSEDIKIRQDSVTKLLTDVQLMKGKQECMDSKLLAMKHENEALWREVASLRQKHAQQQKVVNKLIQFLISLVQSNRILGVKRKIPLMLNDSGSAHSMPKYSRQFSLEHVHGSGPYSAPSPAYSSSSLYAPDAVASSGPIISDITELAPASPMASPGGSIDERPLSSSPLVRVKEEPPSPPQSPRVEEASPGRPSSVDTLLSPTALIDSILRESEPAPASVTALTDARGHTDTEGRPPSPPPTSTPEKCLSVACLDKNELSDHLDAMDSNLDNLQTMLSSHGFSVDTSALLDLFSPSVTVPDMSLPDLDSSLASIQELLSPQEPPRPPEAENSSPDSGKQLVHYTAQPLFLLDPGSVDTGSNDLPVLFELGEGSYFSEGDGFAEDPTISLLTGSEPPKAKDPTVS
# Procedure, shortened: as §1
# [4] = target: T2, SPIC (Homo sapiens, UniProt Q8N5J4 1-248); details: protein: recombinant; tags: N-terminal GST; dsDNA, one strand shown
# T2 sequence: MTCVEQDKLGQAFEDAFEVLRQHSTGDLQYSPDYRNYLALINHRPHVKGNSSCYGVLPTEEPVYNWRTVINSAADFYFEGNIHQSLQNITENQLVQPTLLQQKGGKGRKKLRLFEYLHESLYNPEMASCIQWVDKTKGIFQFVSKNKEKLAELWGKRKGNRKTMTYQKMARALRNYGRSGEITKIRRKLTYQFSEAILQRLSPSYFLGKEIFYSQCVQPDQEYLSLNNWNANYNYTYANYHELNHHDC
# Procedure, shortened: as §1
# [5] = target: ELF4 (Homo sapiens, UniProt Q99607 1-663); details: protein: recombinant; tags: N-terminal GST; dsDNA, one strand shown
# Chain of ELF4 (Q99607 whole entry): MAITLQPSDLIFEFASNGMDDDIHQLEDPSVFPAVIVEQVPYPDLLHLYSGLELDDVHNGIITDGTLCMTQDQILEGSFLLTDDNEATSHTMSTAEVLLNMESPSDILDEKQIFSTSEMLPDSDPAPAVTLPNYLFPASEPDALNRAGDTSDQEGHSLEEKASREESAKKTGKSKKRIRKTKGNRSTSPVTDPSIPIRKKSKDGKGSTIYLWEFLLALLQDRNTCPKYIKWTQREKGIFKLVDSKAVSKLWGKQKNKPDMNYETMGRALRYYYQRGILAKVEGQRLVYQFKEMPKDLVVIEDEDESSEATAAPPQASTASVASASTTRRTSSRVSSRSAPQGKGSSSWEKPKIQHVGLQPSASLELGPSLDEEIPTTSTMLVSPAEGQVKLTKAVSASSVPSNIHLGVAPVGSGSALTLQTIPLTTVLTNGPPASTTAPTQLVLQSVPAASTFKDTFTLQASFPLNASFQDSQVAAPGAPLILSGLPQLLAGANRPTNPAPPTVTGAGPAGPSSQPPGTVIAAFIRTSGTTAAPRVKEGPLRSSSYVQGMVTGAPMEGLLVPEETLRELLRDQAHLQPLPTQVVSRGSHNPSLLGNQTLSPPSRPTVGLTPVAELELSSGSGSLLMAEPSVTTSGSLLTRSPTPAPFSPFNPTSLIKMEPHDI
# Procedure, shortened: as §1
# [6] = target: T3, ELK4 (Homo sapiens, UniProt P28324-2 1-405); details: protein: recombinant; tags: N-terminal GST; dsDNA, one strand shown
# T3 sequence: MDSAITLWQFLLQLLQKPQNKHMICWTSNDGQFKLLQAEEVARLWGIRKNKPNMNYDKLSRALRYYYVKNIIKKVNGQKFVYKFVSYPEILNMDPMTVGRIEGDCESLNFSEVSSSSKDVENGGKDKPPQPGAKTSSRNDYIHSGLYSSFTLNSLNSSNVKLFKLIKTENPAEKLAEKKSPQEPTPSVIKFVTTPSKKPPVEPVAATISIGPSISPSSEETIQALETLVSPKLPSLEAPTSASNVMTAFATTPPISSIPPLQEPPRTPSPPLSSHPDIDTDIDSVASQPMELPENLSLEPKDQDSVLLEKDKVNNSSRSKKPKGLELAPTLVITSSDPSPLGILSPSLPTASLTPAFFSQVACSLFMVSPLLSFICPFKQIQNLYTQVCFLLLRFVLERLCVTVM
# Procedure, shortened: as §1
# [7] = target: T4, ETV2 (Homo sapiens, UniProt O00321 1-342); details: protein: recombinant; tags: N-terminal GST; dsDNA, one strand shown
# T4 sequence: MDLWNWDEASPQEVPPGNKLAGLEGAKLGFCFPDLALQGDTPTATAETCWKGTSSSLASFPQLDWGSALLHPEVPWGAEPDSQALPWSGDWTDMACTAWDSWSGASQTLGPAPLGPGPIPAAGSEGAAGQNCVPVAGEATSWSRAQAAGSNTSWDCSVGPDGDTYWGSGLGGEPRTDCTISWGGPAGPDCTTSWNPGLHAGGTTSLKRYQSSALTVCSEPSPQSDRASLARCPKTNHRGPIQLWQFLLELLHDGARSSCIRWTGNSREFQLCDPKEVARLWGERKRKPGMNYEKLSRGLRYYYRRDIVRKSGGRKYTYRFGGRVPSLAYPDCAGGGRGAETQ
# Procedure, shortened: as §1
# [8] = target: T5, ELF3 (Homo sapiens, UniProt P78545 1-371); details: protein: recombinant; tags: N-terminal GST; dsDNA, one strand shown
# T5 sequence: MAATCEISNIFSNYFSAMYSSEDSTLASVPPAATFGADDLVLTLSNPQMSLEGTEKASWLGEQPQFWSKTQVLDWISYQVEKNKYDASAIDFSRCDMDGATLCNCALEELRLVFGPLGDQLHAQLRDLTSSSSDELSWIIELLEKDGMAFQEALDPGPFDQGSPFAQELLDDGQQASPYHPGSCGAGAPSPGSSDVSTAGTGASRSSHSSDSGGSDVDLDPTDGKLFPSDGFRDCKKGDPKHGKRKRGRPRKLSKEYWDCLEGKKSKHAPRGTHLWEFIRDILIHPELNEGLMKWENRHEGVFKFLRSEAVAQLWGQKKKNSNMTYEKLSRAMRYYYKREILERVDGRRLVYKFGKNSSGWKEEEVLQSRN
# Procedure, shortened: as §1
# [9] = target: CRX (Homo sapiens, UniProt O43186 1-299); details: protein: recombinant; tags: N-terminal GST; dsDNA, one strand shown
# Chain of CRX (O43186 whole entry): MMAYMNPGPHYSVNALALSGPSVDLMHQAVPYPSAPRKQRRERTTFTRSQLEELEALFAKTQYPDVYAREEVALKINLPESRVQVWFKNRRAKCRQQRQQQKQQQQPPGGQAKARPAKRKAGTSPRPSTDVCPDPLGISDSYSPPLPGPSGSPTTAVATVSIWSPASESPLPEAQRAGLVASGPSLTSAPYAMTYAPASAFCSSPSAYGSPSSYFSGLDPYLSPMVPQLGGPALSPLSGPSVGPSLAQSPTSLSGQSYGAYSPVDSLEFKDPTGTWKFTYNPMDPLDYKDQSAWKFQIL
# Procedure, shortened: as §1
# [10] = target: ETV1 (Homo sapiens, UniProt P50549 1-477); details: protein: recombinant; tags: N-terminal GST; dsDNA, one strand shown
# Chain of ETV1 (P50549 whole entry): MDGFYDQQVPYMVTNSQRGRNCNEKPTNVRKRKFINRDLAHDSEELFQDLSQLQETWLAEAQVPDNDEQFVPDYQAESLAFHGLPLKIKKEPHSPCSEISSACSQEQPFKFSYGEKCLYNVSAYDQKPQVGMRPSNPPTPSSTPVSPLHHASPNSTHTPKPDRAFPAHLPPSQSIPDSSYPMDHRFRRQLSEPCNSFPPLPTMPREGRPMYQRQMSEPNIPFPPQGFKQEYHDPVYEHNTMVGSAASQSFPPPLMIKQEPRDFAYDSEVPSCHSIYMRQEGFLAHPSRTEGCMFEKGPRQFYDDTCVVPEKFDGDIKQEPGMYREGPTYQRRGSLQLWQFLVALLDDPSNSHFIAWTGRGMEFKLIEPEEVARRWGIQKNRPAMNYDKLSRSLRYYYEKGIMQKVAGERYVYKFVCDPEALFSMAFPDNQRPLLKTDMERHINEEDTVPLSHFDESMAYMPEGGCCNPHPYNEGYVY
# Procedure, shortened: as §1
# [11] = target: T6, ERF (Homo sapiens, UniProt P50548 1-548); details: protein: recombinant; tags: N-terminal GST; dsDNA, one strand shown
# T6 sequence: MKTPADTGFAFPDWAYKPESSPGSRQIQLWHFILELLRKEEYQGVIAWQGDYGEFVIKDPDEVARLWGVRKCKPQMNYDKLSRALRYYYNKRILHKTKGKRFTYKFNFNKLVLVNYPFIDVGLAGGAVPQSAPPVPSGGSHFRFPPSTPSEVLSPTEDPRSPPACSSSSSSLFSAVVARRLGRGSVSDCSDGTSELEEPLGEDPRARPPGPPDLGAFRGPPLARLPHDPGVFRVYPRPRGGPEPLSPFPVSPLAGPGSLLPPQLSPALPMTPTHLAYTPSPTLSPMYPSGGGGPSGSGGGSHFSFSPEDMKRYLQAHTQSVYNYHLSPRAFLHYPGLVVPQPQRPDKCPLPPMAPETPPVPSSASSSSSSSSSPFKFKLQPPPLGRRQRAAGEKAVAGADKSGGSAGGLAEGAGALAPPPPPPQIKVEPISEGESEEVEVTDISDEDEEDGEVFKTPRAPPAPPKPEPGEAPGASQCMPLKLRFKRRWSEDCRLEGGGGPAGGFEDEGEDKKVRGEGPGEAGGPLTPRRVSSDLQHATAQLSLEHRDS
# Procedure, shortened: as §1
# [12] = target: T7, ETV3L (Homo sapiens, UniProt Q6ZN32 1-361); details: protein: recombinant; tags: N-terminal GST; dsDNA, one strand shown
# T7 sequence: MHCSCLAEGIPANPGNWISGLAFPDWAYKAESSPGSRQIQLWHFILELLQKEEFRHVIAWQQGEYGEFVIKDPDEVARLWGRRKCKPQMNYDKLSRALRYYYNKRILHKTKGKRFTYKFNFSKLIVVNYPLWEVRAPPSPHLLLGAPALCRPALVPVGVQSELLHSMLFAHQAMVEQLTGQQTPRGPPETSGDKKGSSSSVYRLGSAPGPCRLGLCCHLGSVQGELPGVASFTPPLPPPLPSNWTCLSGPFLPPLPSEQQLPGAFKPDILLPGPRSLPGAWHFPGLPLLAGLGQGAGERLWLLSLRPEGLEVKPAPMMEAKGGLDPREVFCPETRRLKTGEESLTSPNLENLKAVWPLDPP
# Procedure, shortened: as §1
# [13] = target: T8, ETS2 (Homo sapiens, UniProt P15036 1-469); details: protein: recombinant; tags: N-terminal GST; dsDNA, one strand shown
# T8 sequence: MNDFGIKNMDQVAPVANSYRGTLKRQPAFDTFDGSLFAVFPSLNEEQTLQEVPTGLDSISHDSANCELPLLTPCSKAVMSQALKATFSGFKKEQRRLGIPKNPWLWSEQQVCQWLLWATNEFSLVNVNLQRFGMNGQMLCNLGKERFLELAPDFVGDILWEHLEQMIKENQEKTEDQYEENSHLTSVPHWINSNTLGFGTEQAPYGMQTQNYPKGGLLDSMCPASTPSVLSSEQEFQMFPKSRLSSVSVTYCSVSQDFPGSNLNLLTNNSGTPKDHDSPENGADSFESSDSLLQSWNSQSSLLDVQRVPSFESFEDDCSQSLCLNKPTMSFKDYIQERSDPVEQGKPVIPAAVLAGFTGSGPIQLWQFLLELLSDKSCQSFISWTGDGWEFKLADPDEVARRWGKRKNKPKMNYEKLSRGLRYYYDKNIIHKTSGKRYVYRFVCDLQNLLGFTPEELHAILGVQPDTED
# Procedure, shortened: as §1
# [14] = target: T9, SPDEF (Homo sapiens, UniProt O95238 1-335); details: protein: recombinant; tags: N-terminal GST; dsDNA, one strand shown
# T9 sequence: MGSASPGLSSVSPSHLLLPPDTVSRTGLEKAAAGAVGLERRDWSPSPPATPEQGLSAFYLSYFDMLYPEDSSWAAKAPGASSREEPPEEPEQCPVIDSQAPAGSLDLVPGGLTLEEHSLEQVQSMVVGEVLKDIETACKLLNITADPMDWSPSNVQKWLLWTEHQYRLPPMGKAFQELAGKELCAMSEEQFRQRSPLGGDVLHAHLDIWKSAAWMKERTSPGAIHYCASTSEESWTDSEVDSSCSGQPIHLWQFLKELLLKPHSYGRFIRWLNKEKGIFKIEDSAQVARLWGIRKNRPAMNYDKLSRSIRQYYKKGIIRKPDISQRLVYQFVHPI
# Procedure, shortened: as §1
# [15] = target: T10, ETV7 (Homo sapiens, UniProt Q9Y603 1-341); details: protein: recombinant; tags: N-terminal GST; dsDNA, one strand shown
# T10 sequence: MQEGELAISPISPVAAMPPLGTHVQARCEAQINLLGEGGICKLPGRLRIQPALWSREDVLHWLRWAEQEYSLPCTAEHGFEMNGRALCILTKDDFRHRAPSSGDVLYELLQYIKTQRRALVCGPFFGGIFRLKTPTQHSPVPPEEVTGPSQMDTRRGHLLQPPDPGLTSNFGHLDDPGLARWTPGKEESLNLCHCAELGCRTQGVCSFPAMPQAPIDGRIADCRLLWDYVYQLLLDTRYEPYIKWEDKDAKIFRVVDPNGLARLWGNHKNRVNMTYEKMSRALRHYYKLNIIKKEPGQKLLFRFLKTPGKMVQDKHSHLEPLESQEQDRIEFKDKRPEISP
# Procedure, shortened: as §1
# [16] = target: T11, ELF5 (Homo sapiens, UniProt Q9UKW6-2 1-255); details: protein: recombinant; tags: N-terminal GST; dsDNA, one strand shown
# T11 sequence: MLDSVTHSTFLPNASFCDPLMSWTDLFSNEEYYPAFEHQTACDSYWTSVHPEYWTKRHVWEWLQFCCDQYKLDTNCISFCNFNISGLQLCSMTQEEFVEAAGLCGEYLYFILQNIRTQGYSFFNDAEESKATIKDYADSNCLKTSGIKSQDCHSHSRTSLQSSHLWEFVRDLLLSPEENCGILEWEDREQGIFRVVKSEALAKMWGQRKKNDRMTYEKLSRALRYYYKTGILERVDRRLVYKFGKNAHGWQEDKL
# Procedure, shortened: as §1
# [17] = target: T12, ETV3 (Homo sapiens, UniProt P41162-2 1-143); details: protein: recombinant; tags: N-terminal GST; dsDNA, one strand shown
# T12 sequence: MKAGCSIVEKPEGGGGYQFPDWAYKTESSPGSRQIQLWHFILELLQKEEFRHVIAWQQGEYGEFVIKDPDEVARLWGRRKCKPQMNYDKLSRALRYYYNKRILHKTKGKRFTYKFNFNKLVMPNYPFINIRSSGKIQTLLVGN
# Procedure, shortened: as §1
# [18] = target: ETV6 (Homo sapiens, UniProt P41212 1-452); details: protein: recombinant; tags: N-terminal GST; dsDNA, one strand shown
# Chain of ETV6 (P41212 whole entry): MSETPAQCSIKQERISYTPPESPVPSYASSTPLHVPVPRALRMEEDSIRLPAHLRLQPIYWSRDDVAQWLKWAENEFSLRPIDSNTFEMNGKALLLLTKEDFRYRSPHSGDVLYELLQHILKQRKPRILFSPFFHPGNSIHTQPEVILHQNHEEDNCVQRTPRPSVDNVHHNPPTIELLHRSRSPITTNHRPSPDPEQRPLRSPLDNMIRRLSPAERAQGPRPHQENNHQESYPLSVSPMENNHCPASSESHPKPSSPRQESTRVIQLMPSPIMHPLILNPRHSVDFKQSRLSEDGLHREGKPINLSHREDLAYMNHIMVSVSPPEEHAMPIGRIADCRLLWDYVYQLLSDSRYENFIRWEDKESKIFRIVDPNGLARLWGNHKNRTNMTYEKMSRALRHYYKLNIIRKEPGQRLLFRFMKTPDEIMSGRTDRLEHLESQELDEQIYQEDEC
# Procedure, shortened: as §1
sequence,measurement,setting,value
ACTTTA,binding signal,[1],"1.15 fold enrichment (6-mer frequency, TF over GST control)"
same,binding signal,[2],"1.21 fold enrichment (6-mer frequency, TF over GST control)"
same,binding signal,[3],"1.33 fold enrichment (6-mer frequency, TF over GST control)"
same,binding signal,[4],"1.21 fold enrichment (6-mer frequency, TF over GST control)"
same,binding signal,[5],"1.23 fold enrichment (6-mer frequency, TF over GST control)"
same,binding signal,[6],"1.15 fold enrichment (6-mer frequency, TF over GST control)"
same,binding signal,[7],"1.26 fold enrichment (6-mer frequency, TF over GST control)"
same,binding signal,[8],"1.23 fold enrichment (6-mer frequency, TF over GST control)"
same,binding signal,[9],"1.54 fold enrichment (6-mer frequency, TF over GST control)"
same,binding signal,[10],"1.21 fold enrichment (6-mer frequency, TF over GST control)"
same,binding signal,[11],"1.12 fold enrichment (6-mer frequency, TF over GST control)"
same,binding signal,[12],"1.26 fold enrichment (6-mer frequency, TF over GST control)"
same,binding signal,[13],"1.25 fold enrichment (6-mer frequency, TF over GST control)"
same,binding signal,[14],"1.08 fold enrichment (6-mer frequency, TF over GST control)"
same,binding signal,[15],"1.29 fold enrichment (6-mer frequency, TF over GST control)"
same,binding signal,[16],"1.15 fold enrichment (6-mer frequency, TF over GST control)"
same,binding signal,[17],"1.19 fold enrichment (6-mer frequency, TF over GST control)"
same,binding signal,[18],"1.18 fold enrichment (6-mer frequency, TF over GST control)"
